# According to the supplement of paper PMC4022240:
# ± gives the standard deviation.
# T1: HaloTag-ATRX ADD domain (163-292)
# T1 chain: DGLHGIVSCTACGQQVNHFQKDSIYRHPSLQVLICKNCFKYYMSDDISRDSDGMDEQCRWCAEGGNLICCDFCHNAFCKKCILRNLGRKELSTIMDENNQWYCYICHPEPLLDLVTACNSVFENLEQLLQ
# What was measured:
# Assay in all cases: peptide microarray binding signal (635 nm), min-max normalized on array (fraction of array maximum); higher = stronger binding
# Conditions in all cases: peptide region: H3 1-13
# [1] = biological target: T1, HaloTag-ATRX ADD domain (163-292)
# Method: (§1)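 Histone 13-mer peptides were synthesized as cellulose conjugates with a C-terminal 20-atom PEG linker and printed in triplicate on nitrocellulose. The sequence given is the unmodified backbone; PTMs (Kme1/2/3, Kac, Sph/Tph, Rme/Rme2a/Rme2s, Rcit) are listed in the label and the 'peptide modifications' condition. Slides were probed at 4 °C for 1 h with biotin-labelled (HQ)5-HaloTag reader fusions (ATRX-ADD, ING2-PHD) then streptavidin-Alexa647, or with rabbit histone antibodies then anti-rabbit Alexa647. The mean 635 nm signal of the triplicate spots was scaled 0-1 between the lowest and highest values on each array.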
# [2] = biological target: HaloTag-ING2 PHD (mouse Ing2 200-280)
# Method: as §1
# [3] = biological target: anti-H3K4me3 antibody ab8580
# Method: as §1
# [4] = biological target: anti-H3K9me3 antibody ab8898
# Method: as §1
# [5] = peptide modifications: H3R8me1 H3K9me3, binder concentration: 1:2,000 dilution
# [6] = peptide modifications: H3R8me1 H3K9me3, binder concentration: 1:10,000 dilution
# [7] = peptide modifications: H3R8me2a H3K9me2, binder concentration: 1:2,000 dilution
# [8] = peptide modifications: H3R8me2a H3K9me2, binder concentration: 1:10,000 dilution
# [9] = peptide modifications: H3R8me1, binder concentration: 1:2,000 dilution
# [10] = peptide modifications: H3R8me1, binder concentration: 1:10,000 dilution
# [11] = peptide modifications: H3R8cit, binder concentration: 1:2,000 dilution
# [12] = peptide modifications: H3R8cit, binder concentration: 1:10,000 dilution
# [13] = peptide modifications: H3R8cit H3K9me3, binder concentration: 1:2,000 dilution
# [14] = peptide modifications: H3R8cit H3K9me3, binder concentration: 1:10,000 dilution
# [15] = peptide modifications: H3R8me2a H3K9me1, binder concentration: 1:2,000 dilution
# [16] = peptide modifications: H3R8me2a H3K9me1, binder concentration: 1:10,000 dilution
# [17] = peptide modifications: H3R8me1 H3K9me1, binder concentration: 1:2,000 dilution
# [18] = peptide modifications: H3R8me1 H3K9me1, binder concentration: 1:10,000 dilution
# [19] = peptide modifications: H3R8me2a H3K9ac, binder concentration: 1:2,000 dilution
# [20] = peptide modifications: H3R8me2a H3K9ac, binder concentration: 1:10,000 dilution
# [21] = peptide modifications: H3R8me1 H3K9me2, binder concentration: 1:2,000 dilution
# [22] = peptide modifications: H3R8me1 H3K9me2, binder concentration: 1:10,000 dilution
# [23] = peptide modifications: H3R8me1 H3K9ac, binder concentration: 1:2,000 dilution
# [24] = peptide modifications: H3R8me1 H3K9ac, binder concentration: 1:10,000 dilution
binder,measurement,setting,value
ARTKQTARKSTGG [H3 1-13 A R T K Q T A Rme Kme3 S T G G],peptide microarray binding signal,"[1]; peptide modifications: H3R8me1 H3K9me3, binder concentration: 50 nM",0.398 ± 0.0051
same,peptide microarray binding signal,"[1]; peptide modifications: H3R8me1 H3K9me3, binder concentration: 500 nM",0.396 ± 0.0076
same,peptide microarray binding signal,"[2]; peptide modifications: H3R8me1 H3K9me3, binder concentration: 10 nM",0.0338 ± 0.011
same,peptide microarray binding signal,"[2]; peptide modifications: H3R8me1 H3K9me3, binder concentration: 100 nM",0.0759 ± 0.034
same,peptide microarray binding signal,[3]; [5],0.0426 ± 0.012
same,peptide microarray binding signal,[3]; [6],0.0253 ± 0.013
same,peptide microarray binding signal,[4]; [5],0.258 ± 0.015
same,peptide microarray binding signal,[4]; [6],0.171 ± 0.017
ARTKQTARKSTGG [H3 1-13 A R T K Q T A Rme2a Kme2 S T G G],peptide microarray binding signal,"[1]; peptide modifications: H3R8me2a H3K9me2, binder concentration: 50 nM",0.0425 ± 0.0031
same,peptide microarray binding signal,"[1]; peptide modifications: H3R8me2a H3K9me2, binder concentration: 500 nM",0.0913 ± 0.0063
same,peptide microarray binding signal,"[2]; peptide modifications: H3R8me2a H3K9me2, binder concentration: 10 nM",0.044 ± 0.0014
same,peptide microarray binding signal,"[2]; peptide modifications: H3R8me2a H3K9me2, binder concentration: 100 nM",0.06 ± 0.0041
same,peptide microarray binding signal,[3]; [7],0.00357 ± 0.00013
same,peptide microarray binding signal,[3]; [8],0.00314 ± 4.6e-05
same,peptide microarray binding signal,[4]; [7],0.00355 ± 0.00032
same,peptide microarray binding signal,[4]; [8],0.00334 ± 0.00031
ARTKQTARKSTGG [H3 1-13 A R T K Q T A Rme K S T G G],peptide microarray binding signal,"[1]; peptide modifications: H3R8me1, binder concentration: 50 nM",0.00875 ± 0.0009
same,peptide microarray binding signal,"[1]; peptide modifications: H3R8me1, binder concentration: 500 nM",0.0184 ± 0.00056
same,peptide microarray binding signal,"[2]; peptide modifications: H3R8me1, binder concentration: 10 nM",0.005013 ± 5e-05
same,peptide microarray binding signal,"[2]; peptide modifications: H3R8me1, binder concentration: 100 nM",0.0155 ± 0.0047
same,peptide microarray binding signal,[3]; [9],0.000717 ± 4.6e-05
same,peptide microarray binding signal,[3]; [10],0.000685 ± 2.6e-05
same,peptide microarray binding signal,[4]; [9],0.00071 ± 4.4e-05
same,peptide microarray binding signal,[4]; [10],0.000519 ± 5.6e-06
ARTKQTARKSTGG [H3 1-13 A R T K Q T A Rcit K S T G G],peptide microarray binding signal,"[1]; peptide modifications: H3R8cit, binder concentration: 50 nM",0.00727 ± 0.00022
same,peptide microarray binding signal,"[1]; peptide modifications: H3R8cit, binder concentration: 500 nM",0.0196 ± 0.0019
same,peptide microarray binding signal,"[2]; peptide modifications: H3R8cit, binder concentration: 10 nM",0.0125 ± 0.004
same,peptide microarray binding signal,"[2]; peptide modifications: H3R8cit, binder concentration: 100 nM",0.0291 ± 0.013
same,peptide microarray binding signal,[3]; [11],0.000359 ± 9.7e-06
same,peptide microarray binding signal,[3]; [12],0.000456 ± 9.9e-06
same,peptide microarray binding signal,[4]; [11],0.000785 ± 7.6e-05
same,peptide microarray binding signal,[4]; [12],0.000404 ± 4.4e-06
ARTKQTARKSTGG [H3 1-13 A R T K Q T A Rcit Kme3 S T G G],peptide microarray binding signal,"[1]; peptide modifications: H3R8cit H3K9me3, binder concentration: 50 nM",0.325 ± 0.047
same,peptide microarray binding signal,"[1]; peptide modifications: H3R8cit H3K9me3, binder concentration: 500 nM",0.387 ± 0.024
same,peptide microarray binding signal,"[2]; peptide modifications: H3R8cit H3K9me3, binder concentration: 10 nM",0.0423 ± 0.0029
same,peptide microarray binding signal,"[2]; peptide modifications: H3R8cit H3K9me3, binder concentration: 100 nM",0.055 ± 0.0029
same,peptide microarray binding signal,[3]; [13],0.0234 ± 0.008
same,peptide microarray binding signal,[3]; [14],0.0152 ± 0.0012
same,peptide microarray binding signal,[4]; [13],0.331 ± 0.019
same,peptide microarray binding signal,[4]; [14],0.296 ± 0.055
ARTKQTARKSTGG [H3 1-13 A R T K Q T A Rme2a Kme S T G G],peptide microarray binding signal,"[1]; peptide modifications: H3R8me2a H3K9me1, binder concentration: 50 nM",0.0352 ± 0.0011
same,peptide microarray binding signal,"[1]; peptide modifications: H3R8me2a H3K9me1, binder concentration: 500 nM",0.0882 ± 0.0059
same,peptide microarray binding signal,"[2]; peptide modifications: H3R8me2a H3K9me1, binder concentration: 10 nM",0.033 ± 0.0066
same,peptide microarray binding signal,"[2]; peptide modifications: H3R8me2a H3K9me1, binder concentration: 100 nM",0.0721 ± 0.0073
same,peptide microarray binding signal,[3]; [15],0.00366 ± 0.00063
same,peptide microarray binding signal,[3]; [16],0.00114 ± 3e-05
same,peptide microarray binding signal,[4]; [15],0.00186 ± 0.00023
same,peptide microarray binding signal,[4]; [16],0.00208 ± 7.7e-05
ARTKQTARKSTGG [H3 1-13 A R T K Q T A Rme Kme S T G G],peptide microarray binding signal,"[1]; peptide modifications: H3R8me1 H3K9me1, binder concentration: 50 nM",0.0189 ± 0.0012
same,peptide microarray binding signal,"[1]; peptide modifications: H3R8me1 H3K9me1, binder concentration: 500 nM",0.0502 ± 0.0023
same,peptide microarray binding signal,"[2]; peptide modifications: H3R8me1 H3K9me1, binder concentration: 10 nM",0.0183 ± 0.0025
same,peptide microarray binding signal,"[2]; peptide modifications: H3R8me1 H3K9me1, binder concentration: 100 nM",0.0398 ± 0.0084
same,peptide microarray binding signal,[3]; [17],0.00206 ± 9e-05
same,peptide microarray binding signal,[3]; [18],0.00108 ± 5e-05
same,peptide microarray binding signal,[4]; [17],0.00319 ± 0.00084
same,peptide microarray binding signal,[4]; [18],0.00202 ± 3.2e-05
ARTKQTARKSTGG [H3 1-13 A R T K Q T A Rme2a Kac S T G G],peptide microarray binding signal,"[1]; peptide modifications: H3R8me2a H3K9ac, binder concentration: 50 nM",0.0172 ± 0.00041
same,peptide microarray binding signal,"[1]; peptide modifications: H3R8me2a H3K9ac, binder concentration: 500 nM",0.0506 ± 0.0025
same,peptide microarray binding signal,"[2]; peptide modifications: H3R8me2a H3K9ac, binder concentration: 10 nM",0.0458 ± 0.0028
same,peptide microarray binding signal,"[2]; peptide modifications: H3R8me2a H3K9ac, binder concentration: 100 nM",0.0544 ± 0.012
same,peptide microarray binding signal,[3]; [19],0.00338 ± 0.00042
same,peptide microarray binding signal,[3]; [20],0.00285 ± 0.00048
same,peptide microarray binding signal,[4]; [19],0.00364 ± 0.00047
same,peptide microarray binding signal,[4]; [20],0.00179 ± 4.5e-05
ARTKQTARKSTGG [H3 1-13 A R T K Q T A Rme Kme2 S T G G],peptide microarray binding signal,"[1]; peptide modifications: H3R8me1 H3K9me2, binder concentration: 50 nM",0.0149 ± 0.00099
same,peptide microarray binding signal,"[1]; peptide modifications: H3R8me1 H3K9me2, binder concentration: 500 nM",0.0405 ± 0.00097
same,peptide microarray binding signal,"[2]; peptide modifications: H3R8me1 H3K9me2, binder concentration: 10 nM",0.0115 ± 0.00013
same,peptide microarray binding signal,"[2]; peptide modifications: H3R8me1 H3K9me2, binder concentration: 100 nM",0.0224 ± 0.00044
same,peptide microarray binding signal,[3]; [21],0.00179 ± 7.7e-05
same,peptide microarray binding signal,[3]; [22],0.00108 ± 5.7e-05
same,peptide microarray binding signal,[4]; [21],0.00208 ± 0.00038
same,peptide microarray binding signal,[4]; [22],0.0019 ± 6.5e-05
ARTKQTARKSTGG [H3 1-13 A R T K Q T A Rme Kac S T G G],peptide microarray binding signal,"[1]; peptide modifications: H3R8me1 H3K9ac, binder concentration: 50 nM",0.00721 ± 8e-05
same,peptide microarray binding signal,"[1]; peptide modifications: H3R8me1 H3K9ac, binder concentration: 500 nM",0.0187 ± 0.0017
same,peptide microarray binding signal,"[2]; peptide modifications: H3R8me1 H3K9ac, binder concentration: 10 nM",0.0141 ± 0.00051
same,peptide microarray binding signal,"[2]; peptide modifications: H3R8me1 H3K9ac, binder concentration: 100 nM",0.0352 ± 0.0065
same,peptide microarray binding signal,[3]; [23],0.00179 ± 0.00022
same,peptide microarray binding signal,[3]; [24],0.000628 ± 6.7e-06
same,peptide microarray binding signal,[4]; [23],0.00122 ± 4.2e-05
same,peptide microarray binding signal,[4]; [24],0.000807 ± 1.5e-05
